In PubChem BioAssay (EPA / NIEHS):
Results filed as inconclusive are left out. Active and inactive are the calls of the source. Rule for the calls: active = hit-call score of the fitted dose curve at least 0.9, where 1 is the maximum; inconclusive = response in the unintended direction; inactive = score below 0.9.

experiment: ACEA_AR_agonist_AUC_viability: ACEA Biosciences xCELLigence Real-Time Cell Analysis on Androgen Receptor Agonism for Viability (AID 2283775);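 for AC50: viability read 80 hours after compound addition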
Outline: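 Read-out is area under the impedance curve at 80 h post-dose in 22Rv1 cells, with DMSO as baseline and signal loss taken as reduced viability. Compounds ran in duplicate from 100 uM final.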

Row | Compound | AC50 | outcome
1 | CN(C)C(=O)C1(N2CCCCC2)CCN(CC[C@@]2(c3ccc(Cl)c(Cl)c3)CN(C(=O)c3ccccc3)CCO2)CC1 | 10.5 µM (active) | 
2 | Cc1ncc(CO)c(CO)c1O |  | inactive
3 | Cc1oc2c(NC(=O)c3c(Cl)cccc3Cl)cccc2c1C(C)(C)O | 22.8 µM (active) | 
4 | CCCCOC(=O)CC(CC(=O)OCCCC)(OC(C)=O)C(=O)OCCCC |  | inactive
5 | NC(=O)c1nc(-c2cccc(-c3cc(F)ccc3OCC(F)(F)C(F)(F)F)c2)n[nH]1 | 24.6 µM (active) | 
6 | CCCCCCCCCCCO | 90.2 µM (active) | 
7 | O=C(O)Cn1c(=O)n(Cc2ccc(Br)cc2F)c(=O)c2ccc(Cl)cc21 |  | inactive
8 | c1ccc(C[n+]2cccc3ccccc32)cc1 | 50 µM (active) | 
9 | O=C(OCCCCCCOC(=O)c1ccccc1)c1ccccc1 | 74 µM (active) | 
10 | O=c1ccc2ccccc2o1 |  | inactive
11 | CCCCOC(=O)c1ccc(O)cc1 | 69.5 µM (active) | 
12 | COc1cccc([C@H](O)C2CCN(CCc3ccc(F)cc3)CC2)c1OC | 50 µM (active) | 
13 | Cc1ccc(C(C)C)cc1 |  | inactive
14 | CC[C@@H]1C[C@H](N(Cc2cc(C(F)(F)F)cc(C(F)(F)F)c2)C(C)=O)c2cc(C(F)(F)F)ccc2N1C(=O)OC(C)C |  | inactive
15 | Clc1ccccc1C(c1ccccc1)(c1ccccc1)n1ccnc1 | 16.9 µM (active) | 
16 | CC1=CC(=O)/C(=C(/C)O)C(=O)O1 |  | inactive
17 | Cc1cc2c(cc1C(F)(F)F)N(C(=O)Nc1ccc(Oc3cccnc3C)nc1)CC2 | 17.1 µM (active) | 
18 | CN1C(=O)N(c2ccccc2Br)Cc2cnc(Nc3ccc4c(c3)OCC(CO)O4)nc21 (stereo not drawn) | 20.5 µM (active) | 
